Data on 49 compounds can be found in PubChem BioAssay AID624296 (National Center for Advancing Translational Sciences (NCATS), 2012).

Out of some 350,000 compounds screened, about 9,900 (2.8%) were called active. Entries that show only a call come without a potency. About 15% were inconclusive and are not listed. Calls follow the shape of the dose curve; as a rule, active = well fitted activation curve with a large enough effect; inconclusive = small, poorly fitted or top-dose-only effect; inactive = no such curve, though single readings can be large or run the other way. This excerpt belongs to a sample that is enriched for actives.
Potency is read from the fitted curve at half-maximal effect.

The nature of the assay: A quantitative high throughput screen for small molecules that induce DNA re-replication in MCF 10a normal breast cells. Also: nearly all actives have a fitted effect of over 50% in size. To be noted: MCF 10A DNA re-replication, Hoechst nuclear intensity, 48 h; series mostly up to 46.1 µM. The text has this:
H Molecular Libraries Probe Production Network [MLPCN]
NIH Chemical Genomics Center [NCGC]
Assay Provider: Melvin DePamphilis, NICHD, NIH
Eukaryotic cells normally restrict genome duplication to once per cell division. When this process is aberrant, DNA re-replication occurs when cells reinitiate DNA replication before the first round of replication is complete. DNA re-replication induces the DNA damage response, arrests cell proliferation, and triggers apoptosis. The cell cycle components cyclin A, Cdt-1, Cdc6 and geminin are critical regulators of this process and their misregulation results in DNA re-replication in normal and cancer cells. To identify compounds that induce re-replication in normal cells, an image-based assay was used to measure DNA content of nuclei, as detected by the fluorescent DNA binding dye, Hoechst. Cell nuclei were imaged by a fluorescence scanning plate imager and compounds that induce DNA re-replication were identified by the increase of nuclei with elevated fluorescence intensity
For screening, 250 cells in 5 uL/well were dispensed into black clear 1536-well plates (Aurora) using a solenoid-based dispenser. Following transfer of 23 nL compound or DMSO vehicle by a pin tool, the plates were incubated 48 hr at 37 C and 5% CO2. After addition of 1 uL/well Hoescht stain, the plates were incubated 40 min at 37 C, 5% CO2 and total intensity of fluorescent objects (nuclei) were enumerated by an Acumen Explorer Ex3 (TTP LabTech) fluorescence scanning plate imager (405 nm excitation, 500-530 nm emission).
Keywords: NIH Roadmap, MLPCN, MLI, MLSMR, qHTS, NCGC, DNA replication, cancer
For the compound `OCCCNc1nc(-c2ccccc2)c2cc(Cl)ccc2n1`, the Potency was 8.2 µM (active).
`Cc1ccccc1OCC(O)CN1CCN(c2ccccn2)CC1` (centres undefined): the Potency entry was “inactive”.
As for `COc1cc(C(=O)NCC(=O)N2CC=C(c3ccccc3)CC2)cc(OC)c1OC`, the Potency result is “inactive”.
Under `COc1ccc(C(C[N+](=O)[O-])n2nc(C)cc2C)cc1` (centres undefined) stands 13 µM (active); under `O=C(NN=Cc1ccc(N2CCOCC2)cc1)c1cc2ccccc2cc1O`, “inactive”.
As to `O=C(CSc1ccc(/C=N/NC(=O)c2cccc(F)c2)o1)Nc1ccccc1`, the Potency result is “inactive”.
Next, `O=C(Cn1cnc2c(OCc3ccccc3)ncnc21)NCc1nc2ccccc2[nH]1`: “inactive”.
On to `COc1ccc(/C=C2\N=C3CCCN3C2=O)cc1`, for which the Potency entry is “inactive”.
Take `CC1(C)C(=O)CCC2(C)C1=CCC1C2C(=O)CC2(C)C1CCC2(O)C(=O)CO` (centres undefined): the Potency result was “inactive”.
Turning to `NS(=O)(=O)c1ccc(CCNC(=O)c2ccc(Cl)c(S(=O)(=O)N3CCCCCC3)c2)cc1`, the Potency result was “inactive”.
As to `Nc1ccccc1SCc1cc([N+](=O)[O-])cc2c1OCOC2`, the Potency entry is “inactive”.
On to `O=C(Cn1cc(C(F)(F)F)ccc1=O)Nc1ccc2c(c1)OCCO2`, for which the Potency result was “inactive”.
As for `O=C(COc1cccc(-n2cnnn2)c1)NCCC1=CCCCC1`, the Potency result was “inactive”.
On to `C=CCNC(=O)c1cc2nc(C3CC3)cc(C(F)F)n2n1`, for which the Potency result was “inactive”.
Under `O=C(CN1CCC(O)(c2ccccc2)CC1)Nc1ccc2c(c1)OCCO2` stands “inactive”; under `COc1ccccc1Cc1nc(-c2ccc(C)cc2)no1`, 5.8 µM (active); under `O=C(Nc1cccc(S(=O)(=O)N2CCCC2)c1)c1cncc(Br)c1`, “inactive”.
Under `O=C(OCC(=O)N1CCCCCC1)c1ccc(Br)c(S(=O)(=O)N2CCOCC2)c1` stands “inactive”; under `CN(c1ccc2nc3ccccc3c(=O)n2n1)C1CCCCC1`, “inactive”; under `O=C(O)c1ccc(Cn2cnc3c(=S)nc[nH]c32)cc1`, “inactive”.
Under `CC(CC(=O)Nc1ccccc1)n1ccnc1` (centres undefined) stands 0.92 µM (active).
As for `Cc1ccc(C(C[N+](=O)[O-])c2c(C)cc3ccccn23)cc1` (centres undefined), the Potency is 20.6 µM (active).
On to `CCN(CC)C(=O)[C@H]1CC(CC(=O)NCc2ccco2)C(=O)N2CCc3c([nH]c4ccccc34)[C@]12C` (some centres undefined), for which the Potency entry is “inactive”.
As to `Cc1cc(Nc2ccc(Cl)cc2)nc(N2CCOCC2)n1`, the Potency result is “inactive”.
On to `COc1ccc2c(c1)C(=O)CC(c1ccccc1)O2` (centres undefined), for which the Potency result is “inactive”.
As for `O=C(COC(=O)CNC(=O)C1CCCCC1)NCc1ccccc1`, the Potency result was “inactive”.
Turning to `Cc1ccc(SC(CC(=O)c2ccc(C(C)(C)C)cc2)C(=O)O)cc1` (centres undefined), the Potency was 7.31 µM (active).
With `Fc1ccccc1COc1ccccc1CNCc1ccncc1`, the Potency was 3.26 µM (active).
With `Cc1nn(Cc2ccc(Cl)cc2)c(Cl)c1/C=N/NC(=O)c1cccnc1`, the Potency entry is “inactive”.
As to `Cc1ccc(S(=O)(=O)NCCNC(C)c2ccc(Br)cc2)cc1` (centres undefined), the Potency entry is “inactive”.
For `Cc1ccc(S(=O)(=O)CCC(=O)OCC(=O)N(C)Cc2ccccc2)cc1`, the Potency entry is “inactive”.
Take `COc1ccccc1NC(=O)/C=C/C(=O)O`: the Potency entry was “inactive”.
With `CC(C)(C)c1cnnn1-c1ccc([N+](=O)[O-])cc1`, the Potency entry was “inactive”.
As to `CC(C)=CCc1ccc(O)c(=O)cc1C(C)C`, the Potency was 20.6 µM (active).
Next, `O=C(COC(=O)c1cc[n+]([O-])cc1)Nc1ccc(Cl)c(C(F)(F)F)c1`: “inactive”; `CCc1ccc(CNC(=O)C2CCN(c3nnc(C)c4c(C)n(-c5ccc(C)cc5)nc34)CC2)cc1`: 7.31 µM (active).
As for `O=C(COC(=O)c1cccnc1Cl)Nc1ccc(S(=O)(=O)N2CCOCC2)cc1`, the Potency result is “inactive”.
As for `Cc1csc(NC(=O)c2ccc(C)s2)n1`, the Potency entry was “inactive”.
Turning to `Cc1cc(C)cc(-c2nnc(SCC(=O)NC3CC3)o2)c1`, the Potency entry is “inactive”.
Under `O=C(CS(=O)(=O)c1cn(Cc2cccc(F)c2)c2ccccc12)N1CCCCC1` stands “inactive”; under `C=CCNc1nc(N)c(C(=C(C#N)C#N)c2ccccc2)s1`, 16.4 µM (active).
In the case of `COc1cc(OC)c(S(=O)(=O)Nc2ccccc2C(=O)O)cc1S(=O)(=O)Nc1ccccc1C(=O)O`, the Potency entry is “inactive”.
Under `COc1cc2[nH]c(O)c(C=O)c2cc1OC` stands “inactive”.
Regarding `CC(C)(C)C(=O)Nc1cccc(-c2ccc[nH]2)n1`, the Potency result was “inactive”.
Next, `CCSc1nnc(NC(=O)c2ccc(C)cc2)s1`: “inactive”; `CCN(CC)S(=O)(=O)c1ccc(OC)c(NC(=O)CCc2c(C)noc2C)c1`: “inactive”.
Regarding `COCCn1c(C)cc(C(=O)CN2c3cccc4cccc(c34)S2(=O)=O)c1C`, the Potency result is “inactive”.
With `C=CCSc1nsc(NC(=O)Nc2cccc(C(C)=O)c2)n1`, the Potency entry is “inactive”.
With `CCCCNc1nc2c(c(=O)n(C)c(=O)n2C)n1Cc1cccc(OC)c1`, the Potency result is “inactive”.
